Laboratory results as given in PubChem BioAssay.
The source made the active and inactive calls. Unless noted, how the calls were made is not given here.

Experiments:
[1] = test system: Wnt5a (protein binding on small-molecule microarray); assay: small molecules binding Wnt5a protein – biophysical, small-molecule microarray, 635/667 nm fluorescence, primary screen (AID 1142); details: 635 nm fluorescence, higher = more signal;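 further: fluorescence read at 667 nm with signal to noise per printed feature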
[2] = ATP-based viability of Huh7 replicon cells – cell-based, CellTiter-Glo luminescence, basal, 48 h, cytotoxicity control for HCV replication inhibitor project, primary screen (AID 1143); details: higher = more signal, called active from +8 up or from −8 down;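 further: Huh7 hepatoma cells carrying a hepatitis C replication reporter with no stimulus; test concentration not given here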
[3] = Pseudomonas biofilm growth suppression – PAO1 strain, BacTiter-Glo luminescence, LB-PBS, primary screen (AID 1144); details: P. aeruginosa PAO1 biofilm, 12 h, higher = more signal
[4] = basal CRE-LacZ reporter activity in PC12 – cell-based, unstimulated, primary screen (AID 1145); details: no forskolin, luminescence, 4.5 h, higher = more signal, called active from +8 up or from −8 down
[5] = forskolin-driven CRE-LacZ activity in PC12 – cell-based, CRE-LacZ reporter, forskolin-stimulated, primary screen (AID 1146); details: luminescence, 4.5 h, higher = more signal, called active from +8 up or from −8 down;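 further: PC12 cells with 6xCRE LacZ reporter stimulated by forskolin 10 µM; beta-galactosidase reporter signal reflecting CREB driven transcription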
[6] = biological target: Streptavidin (Streptomyces avidinii) (UniProt P22629); assay: compounds binding control protein streptavidin – biophysical, small-molecule microarray, 635/667 nm fluorescence, artefact control for SMM compound annotation, primary screen (AID 1147); details: higher = more signal;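 further: signal reflects streptavidin binding to arrayed compounds as a control protein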
Chain of Streptavidin (Streptomyces avidinii) (P22629 whole entry, looked up): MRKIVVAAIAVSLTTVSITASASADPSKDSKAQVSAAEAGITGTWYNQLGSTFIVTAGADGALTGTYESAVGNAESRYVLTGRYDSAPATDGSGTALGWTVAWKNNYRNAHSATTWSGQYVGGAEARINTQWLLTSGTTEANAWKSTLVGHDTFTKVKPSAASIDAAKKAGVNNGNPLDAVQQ

[7] = probe aInhba binding on compound microarray – biochemical, small-molecule microarray, 635/667 nm fluorescence, primary screen (AID 1148); details: higher = more signal;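 further: score merges 667nm spot fluorescence with signal-to-noise for antibody binding to printed compounds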
Torsin-1A (Homo sapiens) [8] = biological target: Torsin-1A (Homo sapiens) (UniProt O14656); assay: TOR1A wild-type binding on microarray – cell lysate, small-molecule microarray, lysate, 635/667 nm, primary screen (AID 1149); details: COS7 hTOR1A-WT lysate, 635 nm fluorescence, higher = more signal
Chain of Torsin-1A (Homo sapiens) (O14656 whole entry, looked up): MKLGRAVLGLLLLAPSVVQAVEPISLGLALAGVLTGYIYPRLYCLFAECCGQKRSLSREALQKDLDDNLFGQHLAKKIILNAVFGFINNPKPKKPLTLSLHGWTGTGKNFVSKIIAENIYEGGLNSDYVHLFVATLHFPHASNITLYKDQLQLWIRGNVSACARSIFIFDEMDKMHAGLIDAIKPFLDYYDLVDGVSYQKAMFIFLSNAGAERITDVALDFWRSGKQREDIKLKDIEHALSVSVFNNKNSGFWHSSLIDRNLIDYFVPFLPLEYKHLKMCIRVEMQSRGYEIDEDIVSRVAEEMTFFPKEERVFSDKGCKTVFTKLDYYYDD

Torsin-1A (Homo sapiens) [9] = biological target: Torsin-1A (Homo sapiens) (UniProt O14656); assay: torsin A mutant lysate binding on microarrays – cell lysate, small-molecule microarray, COS7 lysate, 635/667 nm fluorescence, primary screen (AID 1150); details: COS7 hTOR1A mutant lysate, 635 nm fluorescence, higher = more signal;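 further: score pools 667 nm emission and signal to noise measuring lysate protein binding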
[10] = test system: Sonic hedgehog protein (Shh); assay: Sonic hedgehog microarray binding compounds – biochemical, small-molecule microarray, 635/667 nm fluorescence, primary screen (AID 1151); details: 635 nm fluorescence, higher = more signal;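 further: Shh protein binding to compounds spotted on small-molecule microarray slides; score combines spot fluorescence intensity with signal-to-noise across triplicate slides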
[11] = optical density shifts of acrAB sulA E. coli – strain DRC41, OD650, 48 h, E. coli filamentation inducer project, primary screen (AID 1152); details: higher = more signal, called active from +8 up or from −8 down;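 further: E. coli MC1000 strain DRC41 lacking acrAB efflux pump and sulA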
[12] = probe aLefty1 binding on compound microarray – biochemical, small-molecule microarray, 635/667 nm fluorescence, primary screen (AID 1153); details: higher = more signal;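 further: score merges spot fluorescence with signal-to-noise ratio from the scanned slide images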
[13] = plasmodial surface anion channel blockers, osmotic lysis – cell-based, P. falciparum Indochina, OD700, 1 h, primary screen (AID 1154); details: P. falciparum Indochina infected RBC osmotic lysis, higher = more signal, called active from +8 up or from −8 down
[14] = plasmodial surface anion channel blockers, osmotic lysis – cell-based, P. falciparum Indochina, OD700, 2 h, primary screen (AID 1155);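 further: lysis reports solute entry through the parasite surface anion channel PSAC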; details: P. falciparum Indochina infected erythrocytes, higher = more signal, called active from +8 up or from −8 down
[15] = changes in parasitized red cell lysis, either direction – P. falciparum Indochina, OD700, 3 h, PSAC antagonist project, primary screen (AID 1156); details: P. falciparum-infected erythrocytes, osmotic lysis, higher = more signal, called active from +8 up or from −8 down
[16] = plasmodial surface anion channel blockers, osmotic lysis – cell-based, P. falciparum Indochina, OD700, 18 h, primary screen (AID 1157); details: P. falciparum Indochina infected erythrocytes, osmotic lysis OD700, 18 h; higher = more signal, called active from +8 up or from −8 down
[17] = S6 kinase pathway phospho-S6 level changes – cell-based, A549, cytoblot, luminescence, serum-stimulated, primary screen (AID 1158); details: 5 h, higher = more signal;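 further: serum-stimulated A549 lung adenocarcinoma cells; signal is phosphorylated S6 detected by cytoblot immunostaining with HRP secondary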
[18] = biological target: NADPH oxidase 2 (Homo sapiens) (UniProt P04839); assay: compounds shifting NOX2 Amplex Red fluorescence – cell-based, HEK293-NOX2, PMA-stimulated, NOX inhibitor project, primary screen (AID 1159); details: 45 min, higher = more signal, called active from +8 up or from −8 down; further: test concentration not given here
Chain of NADPH oxidase 2 (Homo sapiens) (P04839 whole entry, looked up): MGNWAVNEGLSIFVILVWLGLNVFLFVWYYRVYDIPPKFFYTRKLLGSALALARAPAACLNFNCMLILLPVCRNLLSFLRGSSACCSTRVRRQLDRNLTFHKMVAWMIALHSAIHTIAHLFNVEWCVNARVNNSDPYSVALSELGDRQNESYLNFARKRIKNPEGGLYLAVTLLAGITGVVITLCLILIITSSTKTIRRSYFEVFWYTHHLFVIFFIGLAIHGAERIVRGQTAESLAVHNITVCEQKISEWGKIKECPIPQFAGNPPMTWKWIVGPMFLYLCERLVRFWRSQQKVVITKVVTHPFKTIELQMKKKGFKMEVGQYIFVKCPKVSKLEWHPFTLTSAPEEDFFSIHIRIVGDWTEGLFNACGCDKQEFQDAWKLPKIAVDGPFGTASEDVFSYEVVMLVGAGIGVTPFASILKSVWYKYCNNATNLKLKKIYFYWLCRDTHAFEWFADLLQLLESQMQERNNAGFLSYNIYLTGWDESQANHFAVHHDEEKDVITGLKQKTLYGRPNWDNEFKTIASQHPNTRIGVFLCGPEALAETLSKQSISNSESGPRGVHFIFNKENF

[19] = biological target: NADPH oxidase 4 (Homo sapiens) (UniProt Q9NPH5); assay: compounds shifting NOX4 Amplex Red fluorescence – cell-based, HEK293-NOX4, tetracycline-induced, NOX inhibitor project, primary screen (AID 1160); details: HEK293-NOX4, Amplex Red H2O2 fluorescence, 45 min; higher = more signal, called active from +8 up or from −8 down
Chain of NADPH oxidase 4 (Homo sapiens) (Q9NPH5 whole entry, looked up): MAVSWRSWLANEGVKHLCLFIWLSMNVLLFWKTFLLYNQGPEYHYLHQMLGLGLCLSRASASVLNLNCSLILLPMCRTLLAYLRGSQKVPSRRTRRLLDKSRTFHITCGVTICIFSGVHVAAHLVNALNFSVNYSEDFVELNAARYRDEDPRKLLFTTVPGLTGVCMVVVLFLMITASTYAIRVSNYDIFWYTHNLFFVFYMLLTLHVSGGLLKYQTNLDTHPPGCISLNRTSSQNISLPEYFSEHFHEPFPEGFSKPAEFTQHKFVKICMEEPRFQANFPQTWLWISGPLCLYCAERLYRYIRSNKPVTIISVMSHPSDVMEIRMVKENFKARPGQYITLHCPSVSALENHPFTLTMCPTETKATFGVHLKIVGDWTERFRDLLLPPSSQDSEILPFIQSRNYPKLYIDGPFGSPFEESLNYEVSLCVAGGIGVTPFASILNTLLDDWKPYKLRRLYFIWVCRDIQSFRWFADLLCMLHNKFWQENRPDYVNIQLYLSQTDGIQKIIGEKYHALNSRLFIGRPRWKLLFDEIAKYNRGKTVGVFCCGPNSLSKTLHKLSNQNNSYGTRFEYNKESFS

[20] = biological target: NADPH oxidase 5 (Homo sapiens) (UniProt Q96PH1); assay: compounds shifting NOX5 Amplex Red fluorescence – cell-based, HEK293-NOX5, NOX inhibitor project, primary screen (AID 1161); details: HEK293-NOX5, ionomycin, 45 min, higher = more signal
Chain of NADPH oxidase 5 (Homo sapiens) (Q96PH1 whole entry, looked up): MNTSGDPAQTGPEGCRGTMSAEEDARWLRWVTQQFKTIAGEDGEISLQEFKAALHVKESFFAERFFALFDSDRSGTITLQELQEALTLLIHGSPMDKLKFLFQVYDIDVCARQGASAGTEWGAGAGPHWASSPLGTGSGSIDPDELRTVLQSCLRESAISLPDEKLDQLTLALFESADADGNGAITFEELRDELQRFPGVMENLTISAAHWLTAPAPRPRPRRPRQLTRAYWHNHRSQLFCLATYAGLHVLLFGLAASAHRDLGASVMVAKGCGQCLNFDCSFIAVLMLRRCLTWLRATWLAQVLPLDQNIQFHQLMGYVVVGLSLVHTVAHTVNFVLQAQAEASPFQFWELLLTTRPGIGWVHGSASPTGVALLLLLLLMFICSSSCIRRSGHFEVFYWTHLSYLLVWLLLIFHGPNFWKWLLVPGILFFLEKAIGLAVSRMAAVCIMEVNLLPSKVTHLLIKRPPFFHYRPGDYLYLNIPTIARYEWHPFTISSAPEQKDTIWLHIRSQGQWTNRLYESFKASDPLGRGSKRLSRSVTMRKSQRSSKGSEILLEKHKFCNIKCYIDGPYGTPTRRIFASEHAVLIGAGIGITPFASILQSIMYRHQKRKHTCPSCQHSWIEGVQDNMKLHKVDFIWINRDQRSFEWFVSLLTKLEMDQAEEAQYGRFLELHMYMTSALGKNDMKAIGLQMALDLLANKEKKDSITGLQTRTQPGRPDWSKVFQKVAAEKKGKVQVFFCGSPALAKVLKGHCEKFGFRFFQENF

Row | Structure (SMILES) | composite z-score [1] | z-score [2] | z-score [3] | z-score [4] | z-score [5] | composite z-score [6] | composite z-score [7] | composite z-score (Torsin-1A (Homo sapiens) [8]) | composite z-score (Torsin-1A (Homo sapiens) [9]) | composite z-score [10] | z-score [11] | composite z-score [12] | z-score [13] | z-score [14] | z-score [15] | z-score [16] | z-score [17] | z-score [18] | z-score [19] | z-score [20]
1 | CCCC[C@H]1C[C@@H]1[C@@H]1N(C(C)=O)[C@H](c2cccc(OC)c2)CC12CC2 | -0.0718 | -0.338 (inactive) | 0.824 (inactive) | 0.583 (inactive) | -0.0157 (inactive) | 0.361 | 0.0111 | -0.53 | 0.0852 | -0.784 | -1.17 (inactive) | 0.416 | 3.6 (inactive) | 0.984 (inactive) | 1.1 (inactive) | 0.692 (inactive) | -0.168 | -0.927 (inactive) | 0.998 (inactive) | -2.9
2 | CN(C)CCCCNC(=O)[C@H]1C[C@H]2C(=O)N3CCC[C@H]3C(=O)N2[C@H]1c1cccc(OCCO)c1 | -0.202 | 0.196 (inactive) | -1.17 (inactive) | 0.0043 (inactive) | -0.258 (inactive) | 1.89 | -0.0403 | -0.107 | 0.98 | 1.17 | -0.019 (inactive) | 0.517 | 2.99 (inactive) | 0.502 (inactive) | 0.348 (inactive) | 0.178 (inactive) | -0.0038 | 0.787 (inactive) | 1.37 (inactive) | 0.803
3 | C=C(CCCC)C(=O)CC[C@H](OC(=O)c1ccccc1-c1ccccc1C(=O)O)c1ccc(OCCO)cc1 | 0.475 | -1.19 (inactive) | -1.5 (inactive) | -0.35 (inactive) | 2.12 (inactive) | -0.092 | 0.0614 | 0.374 | 0.204 | 1.91 | 0.418 (inactive) | -0.199 | 12.3 (active) | 1.38 (inactive) | 1.49 (inactive) | 0.847 (inactive) | -0.265 | 0.135 (inactive) | -0.406 (inactive) | -1.59
4 | CC(C)N1C(=O)C[C@@](C(=O)NCCN2CCOCC2)(c2ccc([N+](=O)[O-])cc2)[C@H]1c1ccc(CO)cc1 | -0.182 | -2.94 (inactive) | -1.4 (inactive) | -0.295 (inactive) | 0.668 (inactive) | -0.919 | -0.154 | -2.27 | 1.04 | -1.1 | 0.344 (inactive) | -0.832 | 1.63 (inactive) | -0.0494 (inactive) | 1.53 (inactive) | 0.35 (inactive) | 0.265 | -0.54 (inactive) | -0.685 (inactive) | -2.46
5 | COC(=O)C1=CC(CCCO)=CC(c2cccs2)N(Cc2cc3c(cc2Br)OCO3)C=C1C(=O)OC (stereo not given) | 0.46 | -1.96 (inactive) | 0.587 (inactive) | 0.326 (inactive) | 0.458 (inactive) | 1.99 | 0.0659 | 0.565 | 1.12 | 0.322 | 0.801 (inactive) | -0.0629 | 5.84 (inactive) | 1.17 (inactive) | 0.277 (inactive) | 0.621 (inactive) | -0.176 | 1 (inactive) | -1.26 (inactive) | 1.05
6 | CCCC=C(CCC)[C@@H](NC(=O)c1ccc(C(F)(F)F)cc1)c1ccc(C(F)(F)F)cc1 | 0.63 | -2.78 (inactive) | 0.429 (inactive) | 0.779 (inactive) | 0.34 (inactive) | 0.48 | 0.207 | 0.342 | 0.587 | -0.605 | -1.35 (inactive) | 0.792 | 1.23 (inactive) | 0.588 (inactive) | -0.957 (inactive) | 1.25 (inactive) | -0.523 | -0.0499 (inactive) | -0.414 (inactive) | 2.97
7 | COC(=O)[C@H](Cc1ccc(O)cc1)N[C@@H](/C=C/C1CC1)[C@H](O)Cc1ccccc1 | -0.377 | -0.794 (inactive) | 0.814 (inactive) | 7.92 (inactive) | 1.6 (inactive) | -0.295 | -0.153 | -0.474 | 0.0615 | -0.142 | -0.571 (inactive) | -0.275 | 0.963 (inactive) | 0.496 (inactive) | 0.098 (inactive) | -0.0396 (inactive) | -0.557 | 0.0285 (inactive) | 0.516 (inactive) | -0.929
8 | O=C1O[C@@H](c2ccccc2)[C@@H](c2ccccc2)N2[C@@H](c3ccc(OCCO)cc3)[C@]3(C(=O)Nc4ccc(C#CC5(O)CCCCCC5)cc43)[C@@H](C(=O)Nc3nc4ccccc4s3)[C@H]12 | 0.41 | -1.6 (inactive) | -0.213 (inactive) | 0.685 (inactive) | -0.0048 (inactive) | 1.44 | 0.0945 | 1.14 | 0.985 | 1.11 | 0.219 (inactive) | -0.0061 | 2.63 (inactive) | 1.76 (inactive) | 0.626 (inactive) | 1.96 (inactive) | 0.693 | 1.2 (inactive) | -1.33 (inactive) | 0.52
9 | O=C1OCCC=C[C@H]2OC34C=CCN(c5ccc6ccccc6c5)C(=O)[C@H]3N(CCO)C(=O)[C@@H]4C12 (stereo not given in full) | -0.457 | 0.291 (inactive) | -0.663 (inactive) | -0.887 (inactive) | 0.463 (inactive) | -0.906 | -0.753 | -1.41 | -0.669 | 0.116 | -0.701 (inactive) | -0.815 | 0.809 (inactive) | 0.791 (inactive) | 1.11 (inactive) | 0.332 (inactive) | -0.366 | 1.47 (inactive) | -0.0539 (inactive) | 2.41
